Experimental findings from PubChem BioAssay (NCATS) are described below.

Results filed as inconclusive are left out. Calls of active or inactive are those of the source. Calls come from the whole dose curve; as a rule, active = well fitted inhibition curve with a large enough effect; inconclusive = small, poorly fitted or top-dose-only effect; inactive = flat fitted curve, though single readings scatter.

Sequence of Tyrosine-protein phosphatase non-receptor type substrate 1 (Homo sapiens) + Leukocyte surface antigen CD47 (Homo sapiens) (P78324 whole entry, looked up, the tested form may be a part): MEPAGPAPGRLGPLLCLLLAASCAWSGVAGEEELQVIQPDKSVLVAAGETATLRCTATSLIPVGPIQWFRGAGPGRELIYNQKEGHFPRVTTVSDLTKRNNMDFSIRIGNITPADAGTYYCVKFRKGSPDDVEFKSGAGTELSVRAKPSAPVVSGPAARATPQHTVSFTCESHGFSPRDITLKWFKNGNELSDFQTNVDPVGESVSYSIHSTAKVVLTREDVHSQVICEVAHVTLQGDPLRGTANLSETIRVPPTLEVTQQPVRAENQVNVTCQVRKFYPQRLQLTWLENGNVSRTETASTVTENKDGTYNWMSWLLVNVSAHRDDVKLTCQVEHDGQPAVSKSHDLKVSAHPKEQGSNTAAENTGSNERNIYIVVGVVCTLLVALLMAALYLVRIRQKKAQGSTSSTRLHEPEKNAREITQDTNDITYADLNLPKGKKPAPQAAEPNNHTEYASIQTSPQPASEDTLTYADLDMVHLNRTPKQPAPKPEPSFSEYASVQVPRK
Sequence of Tyrosine-protein phosphatase non-receptor type substrate 1 (Homo sapiens) + Leukocyte surface antigen CD47 (Homo sapiens) (Q08722 whole entry, looked up, the tested form may be a part): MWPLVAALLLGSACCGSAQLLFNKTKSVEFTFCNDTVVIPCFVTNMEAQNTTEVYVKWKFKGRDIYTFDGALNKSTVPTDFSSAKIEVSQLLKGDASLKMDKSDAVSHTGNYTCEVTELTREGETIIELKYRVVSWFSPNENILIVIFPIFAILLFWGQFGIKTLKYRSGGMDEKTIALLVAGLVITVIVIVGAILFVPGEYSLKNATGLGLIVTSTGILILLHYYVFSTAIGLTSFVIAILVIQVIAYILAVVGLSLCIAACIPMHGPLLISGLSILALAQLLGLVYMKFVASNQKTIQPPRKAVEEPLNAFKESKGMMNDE

This experiment has as its target Tyrosine-protein phosphatase non-receptor type substrate 1 (Homo sapiens) + Leukocyte surface antigen CD47 (Homo sapiens) (UniProt P78324+Q08722). Kind of experiment: CD47-SIRPalpha protein protein interaction - Alpha assay qHTS validation (AID 1347059).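 Note: bead proximity luminescence from CD47 binding SIRPalpha after compound preincubation with SIRPalpha.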 The following applies: AlphaScreen CD47-His/biotin-SIRPalpha binding, LOPAC; series mostly up to 38.3 µM. The method in brief: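 In PBS (pH 7.4) with 0.05% IGEPAL CA-630, compound is preincubated with biotin-Avi-SIRPalpha ectodomain before His-CD47 ectodomain and affinity beads are added. Light-protected room-temperature incubations; AlphaScreen readout.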
As to `COc1ccccc1N1CCN(CCCNc2cc(=O)n(C)c(=O)n2C)CC1`, the result was inactive. Under `CC(C)(C)c1ccc(C(O)CCCN2CCC(C(O)(c3ccccc3)c3ccccc3)CC2)cc1` (configuration not stated) stands “inactive”. With `CC(=O)N[C@@H](CS)C(=O)O` the entry was “inactive”; with `NC(N)=Nc1nc(CSCC/C(N)=N/S(N)(=O)=O)cs1`, “inactive”. With `CCCNC(=O)NS(=O)(=O)c1ccc(Cl)cc1` the entry was “inactive”; with `O=C1NC(=O)C(c2ccccc2)(c2ccccc2)N1`, “inactive”; with `CC(C)NCC(O)COc1cccc2[nH]ccc12` (configuration not stated), “inactive”. As to `CCN(CC)C(=O)c1ccc(O)c(OC)c1`, the result was inactive. As for `O=c1cc(-c2ccc(O)cc2)oc2cc(O)cc(O)c12`, the outcome was inactive. With `CC(=O)c1ccc(S(=O)(=O)NC(=O)NC2CCCCC2)cc1` the entry was “inactive”. As to `CC1(C)CCC2=C(O1)c1ccccc1C(=O)C2=O`, the result was inactive.

Turning to `CN(C)CCC(c1ccccc1)c1ccccn1` (configuration not stated), the outcome was inactive.
